Experimental findings from PubChem BioAssay (EPA / NIEHS) are described below.

Assay [1] is described as follows: Tanguay_ZF_120hpf_MORT: Oregon State University Tanguay Lab 120 Hour Post-fertilization zebrafish Assay for Mortality (AID 2284399). In a few lines: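 Dechorionated wild-type Tropical 5D zebrafish embryos, one per well from 6 hpf, static exposure to 120 hpf at 28C in sealed dark plates, 0.64% DMSO final. Mortality scored as binary by brightfield at 24 and 120 hpf.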

Assay [2] in a line: Tanguay_ZF_120hpf_EDEM: Oregon State University Tanguay Lab 120 Hour Post-fertilization zebrafish Assay for Edema Malformation (AID 2284400). In a few lines:
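Dechorionated Tropical 5D wild-type embryos, one per well, statically exposed from 6 to 120 hpf at 28C in 0.64% DMSO. Edema scored present/absent by brightfield microscopy at 120 hpf; dead embryos not scored; fit versus DMSO.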

A short description of assay [3]: Tanguay_ZF_120hpf_MUSC: Oregon State University Tanguay Lab 120 Hour Post-fertilization zebrafish Assay for Muscle Malformation (AID 2284401). In a few lines: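 Dechorionated Tropical 5D wild-type zebrafish embryos exposed statically from 6 to 120 hpf at 28C, one per well, in 0.64% DMSO. Muscle malformation scored present/absent by brightfield microscopy at 120 hpf, fitted against DMSO.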

The nature of assay [4]: Tanguay_ZF_120hpf_BRN: Oregon State University Tanguay Lab 120 Hour Post-fertilization zebrafish Assay for Brain Region Malformation (AID 2284402). As for the experimental part:
Tanguay_ZF_120hpf is a whole embryo, multiplexed endpoint assay using zebrafish larvae exposed for 120 hours post fertilization on a 96-well plate.Tanguay_ZF_120hpf_BRN is one of one assay component(s) measured or calculated from the Tanguay_ZF_120hpf assay. It is designed to make measurements of zebrafish development as detected with brightfield microscopy of developing zebrafish embryos.Data from the assay component Tanguay_ZF_120hpf_BRN was analyzed into 1 assay endpoints. This assay endpoint, Tanguay_ZF_120hpf_BRN, was analyzed in the positive analysis fitting direction relative to DMSO as the negative control and baseline of activity. Using a type of morphology reporter, gain-of-signal activity can be used to understand changes in developmentals as they relate to the whole embryo. To generalize the intended target to other relatable targets, this assay endpoint is annotated to the zebrafish development intended target family, where the subfamily is brain morphogenesis.
Zebrafish husbandry: Tropical 5D wild-type adult zebrafish were housed in at an approximate density of 1000 per 100 gallon tank at the Sinnhuber Aquatic Research Laboratory, Oregon State University, Corvallis, OR. […] At 24 hpf, embryos were assessed for photomotor response using a custom photomotor response analysis tool (PRAT) and for developmental toxicity endpoints (MO24: mortality at 24 hpf, DP: developmental progression, SM: spontaneous movement, and NC: notochord distortion). At 120 hpf, locomotor activity was measured using Viewpoint Zebralab and assessed for 13 endpoints. Zebrafish acquisition and analysis program (ZAAP), a custom program designed to inventory, acquire, and manage zebrafish data, was used to collect developmental endpoints as either present or absent (i.e., binary responses were recorded). If mortality occurred for an embryo (at either 24 or 120 hpf), the non-mortality endpoints were not measured.

Assay [5] in a line: Tanguay_ZF_120hpf_TCHR: Oregon State University Tanguay Lab 120 Hour Post-fertilization zebrafish Assay for Touch Responsive (AID 2284403). In outline:
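Dechorionated Tropical 5D wild-type zebrafish embryos, one per well from 6 hpf, were statically exposed to 120 hpf at 28 °C (0.64% DMSO). Touch response was scored present/absent at 120 hpf and not scored in dead larvae.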

A short description of assay [6]: Tanguay_ZF_120hpf_ANY: Oregon State University Tanguay Lab 120 Hour Post-fertilization zebrafish Assay for Any Mortality and Malformation (AID 2284404). In a few lines:
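Dechorionated Tropical 5D wild-type embryos, one per well from 6 hpf, static exposure in sealed, dark plates at 28C until 120 hpf, 0.64% DMSO final. Brightfield scoring of mortality and malformations as binary presence/absence, pooling 13 morphology endpoints.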

Assay [7] can be described thus: CCTE_Padilla_ZF_Score.Craniofacial: CCTE's 144 Hour Post-fertilization zebrafish Assay Score for Craniofacial Malformation, Padilla Lab (AID 2284405). In a few lines: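 Wild-type zebrafish embryos (with chorions), one per well in 10% Hanks', were dosed at 6–8 hpf in sealed plates and kept at 26C. They were rinsed at 5 dpf. At 6 dpf two blinded assessors scored craniofacial malformations by brightfield stereomicroscopy.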

Assay [8] can be described thus: CCTE_Padilla_ZF_Score.Edema: CCTE's 144 Hour Post-fertilization zebrafish Assay Score for Edema Malformation, Padilla Lab (AID 2284406). In outline:
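Wild-type zebrafish embryos, one per well in Hanks' solution, dosed at 6-8 hpf, sealed and reared at 26C on a 14:10 h cycle; rinsed on 5 dpf. At 6 dpf, blinded assessors scored edema by stereomicroscopy.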

A short description of assay [9]: CCTE_Padilla_ZF_Score.Spine: CCTE's 144 Hour Post-fertilization zebrafish Assay Score for Spine Malformation, Padilla Lab (AID 2284407). In a few lines: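 Wild-type zebrafish embryos, one per well in Hanks' solution, dosed at 6–8 hpf in sealed plates at 26C, 14:10 h light:dark; rinsed at 5 dpf. Two blinded assessors scored spinal defects by stereomicroscopy at 6 dpf; fitted versus DMSO.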

A short description of assay [10]: CCTE_Padilla_ZF_Score.Swim_bladder: CCTE's 144 Hour Post-fertilization zebrafish Assay Score for Swim Bladder Malformation, Padilla Lab (AID 2284408). As for the experimental part: CCTE_Padilla_ZF_Phenotype_Score is a whole embryo, multiplexed assay using zebrafish ova exposed for 144 hours post fertilization on a 96-well plate.CCTE_Padilla_ZF_Score.Swim_bladder is one of one assay component(s) measured or calculated from the CCTE_Padilla_ZF_Phenotype_Score assay. It is designed to make measurements of zebrafish development as detected with brightfield microscopy of developing zebrafish embryos.Data from the assay component CCTE_Padilla_ZF_Score.Swim_bladder was analyzed into 1 assay endpoints. This assay endpoint, CCTE_Padilla_ZF_Score.Swim_bladder, was analyzed in the positive analysis fitting direction relative to DMSO as the negative control and baseline of activity. Using a type of viability reporter, gain-of-signal activity can be used to understand changes in developmentals as they relate to the whole embryo. To generalize the intended target to other relatable targets, this assay endpoint is annotated to the zebrafish development intended target family, where the subfamily is swim bladder morphogenesis.
Zebrafish husbandry: Wild type adult zebrafish (Danio rerio; undefined outbred stock obtained from Aquatic Research Organisms, Hampton, NH, 03842) were housed in an AAALAC-approved animal facility at 28C with a 14:10 h light: dark cycle (lights on at 08:30 h). […]

Several values for one entry are separate records, joined by “and”; a condition that tells them apart may be missing. Identical values can stand only once. A structure can be active in one record and inactive in another. Activity calls are given as the source filed them. The calls were made as follows: active = hit-call score of the fitted dose curve at least 0.9, where 1 is the maximum; inactive = score below 0.9.

As for `O=S(=O)(O)C(F)(F)C(F)(F)C(F)(F)C(F)(F)C(F)(F)C(F)(F)C(F)(F)C(F)(F)F`, the AC50 in [1] is 22.5 µM (active); in assay [2], 32.7 µM (active) and 35.6 µM (active); in assay [4], 46 µM (active); in [5] it was 51.8 µM (active); in assay [6], 32.7 µM (active) and 16.7 µM (active); in [7], 8.88 µM (active) and 9.43 µM (active). Further, the AC50 is 8.88 µM (active) and 7.83 µM (active) in assay [8]; 26.6 µM (active) in assay [9]; 8.69 µM (active) and 3.21 µM (active) in assay [10]. The call in assay [1], in [3], in assay [4], in [5] and in assay [9] was inactive.
With `O=C(O)C(F)(F)C(F)(F)C(F)(F)C(F)(F)C(F)(F)C(F)(F)C(F)(F)F`, the compound was classed as inactive in [1], in [2], in [3], in [4], in assay [5] and in assay [6]. In addition, the result in [7], in [8], in assay [9] and in [10] was inactive.
